PAFAH1B3 inh: PAFAH1B3 (human) inhibition; Q15102; inhibition, % at 3.39 µM; AID 492972; 340,000 tested, 0.28% active; recombinant PAFAH1B3, FP-rhodamine probe, fluorescence polarization;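 active means inhibition above the screen-wide average of all tested compounds plus 3 SD, cut at about 25% in these data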;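 further: 0% = enzyme with DMSO only and 100% = wells lacking PAFAH1B3 protein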
Target sequence (Q15102 whole entry, looked up): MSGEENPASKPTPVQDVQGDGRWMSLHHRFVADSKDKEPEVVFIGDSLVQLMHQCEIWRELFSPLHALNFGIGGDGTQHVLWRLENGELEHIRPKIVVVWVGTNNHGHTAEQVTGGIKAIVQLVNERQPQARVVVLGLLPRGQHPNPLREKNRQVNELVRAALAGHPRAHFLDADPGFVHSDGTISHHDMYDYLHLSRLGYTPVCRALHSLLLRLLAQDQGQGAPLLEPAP
PAFAH1B2 FP inh: PAFAH1B2 (human) inhibition. P68402. 340,000 tested, 1.2% active. recombinant PAFAH1B2, FP-rhodamine activity probe, fluorescence polarization. inhibition, % at 3.39 µM. AID 492953;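 active means inhibition above the mean of all tested compounds plus 3 SD, cut at about 24% in these data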;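 further: 0% = enzyme with DMSO and 100% = wells lacking PAFAH1B2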
PfM18AAP inh-1: blocks P. falciparum M18 aspartyl aminopeptidase. 290,000 tested, 1.2% active. recombinant PfM18AAP, H-Glu-NHMec fluorogenic cleavage. inhibition, % at 7.35 µM. AID 1822;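 active means inhibition above the campaign mean inhibition over all tested compounds plus 3 SD, cut at about 28% in these data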;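 further: 0% = plate median of test compound wells and 100% = 2 mM ZnCl2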
Pemphigus Ab inh: human desmoglein-3 autoantibody binding inhibition | 310,000 tested, 0.48% active | P32926 | DSG3-coupled beads, scFv-anti-DSG3-GFP binding, flow cytometry; stronger effect = lower value | binding (percent of control), % at 10 µM;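 active means binding more than 3 SD below its plate's average and above zero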;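 further: hits lower antibody fragment binding to DSG3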
PAFAH2 inh: PAFAH2 (human) inhibition. Q99487. recombinant PAFAH2, FP-rhodamine activity probe, fluorescence polarization. inhibition, % at 3.39 µM. 340,000 tested, 0.99% active;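 active means inhibition above the mean over all tested compounds plus 3 SD, cut at about 30% in these data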;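 further: inhibitors block probe labeling of enzyme so polarization drops; 0% = enzyme with DMSO and 100% = wells lacking PAFAH2 protein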
pPAFAH FP inh: inhibitors of human plasma PAF acetylhydrolase (pPAFAH); recombinant pPAFAH, FP-rhodamine probe fluorescence polarization; 330,000 tested, 1.5% active; AID 463082; inhibition, % at 3.39 µM;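 active means inhibition above the mean inhibition across the screen plus 3 SD, cut at about 25% in these data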;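 further: inhibitors block binding of the rhodamine activity-based probe so polarization drops; 0% = enzyme with DMSO and 100% = wells lacking pPAFAH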
PfM18AAP inh-2: confirmation of Plasmodium falciparum M18 aspartyl aminopeptidase inhibitors; shares compounds with PfM18AAP inh-1; recombinant PfM18AAP, H-Glu-NHMec fluorogenic cleavage; inhibition, % at 7.35 µM; 2,400 tested, 28% active; AID 2170;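 active means mean inhibition over replicate wells above the hit cutoff set for the earlier primary screen, cut at about 29% in these data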;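 further: 0% = median of test compound wells and 100% = 2 mM ZnCl2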
CTSL1 confirm: Cathepsin L (human) inhibition, confirmation; shares compounds with PfM18AAP inh-1; purified cathepsin L1, Z-Leu-Arg-MCA fluorescence; inhibition, % at 5.96 µM; 2,400 tested, under 10 active;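 active means average inhibition across replicates above the hit cutoff set in the earlier primary screen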;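 further: 0% = median of test compound wells and 100% = Z-Phe-Ala-diazomethylketone 1 µM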
Target sequence (P07711 whole entry, looked up): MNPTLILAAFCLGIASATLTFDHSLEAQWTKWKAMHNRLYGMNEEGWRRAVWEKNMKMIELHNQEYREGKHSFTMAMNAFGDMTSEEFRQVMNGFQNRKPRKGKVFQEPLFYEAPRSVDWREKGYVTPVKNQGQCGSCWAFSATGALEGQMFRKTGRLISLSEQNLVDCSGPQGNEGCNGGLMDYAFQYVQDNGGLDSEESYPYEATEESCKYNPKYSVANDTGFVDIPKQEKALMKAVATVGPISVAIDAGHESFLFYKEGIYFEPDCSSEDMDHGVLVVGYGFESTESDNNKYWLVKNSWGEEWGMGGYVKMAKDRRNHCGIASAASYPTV
Starred values were filed as active, the others as inactive; . = not tested or not shown. Only some compounds are listed: those with a hit (about 3.8% of all), similar ones and a draw of the others.

SMILES | PAFAH1B3 inh | PAFAH1B2 FP inh | PfM18AAP inh-1 | Pemphigus Ab inh | PAFAH2 inh | pPAFAH FP inh | PfM18AAP inh-2 | CTSL1 confirm
Cc1cccnc1NC(=O)CSc1ncnc2sc(C)c(C)c12 | -0.5 | -0.3 | . | 110.3 | 9.9 | 3.1 | . | .
O=c1c2cc(N3CCOCC3)ccc2[nH]c(=S)n1Cc1ccccn1 | 3.0 | 1.9 | 43.6* | . | 1.4 | 6.2 | -2.6 | -1.9
O=c1c2ccccc2nc2n1CCCCC2 | -5.7 | -0.8 | -0.2 | 99.4 | 3.0 | -8.8 | . | .
Cc1cnc(C(=O)OCc2ccc(Br)cc2)cn1 | -8.6 | 1.9 | -9.7 | 99.6 | 5.4 | 0.6 | . | .
CCCN(Cc1nnc(-c2cccs2)o1)C(=O)CN1C(=O)NC2(CCCCC2C)C1=O (centres undefined) | -1.4 | -3.4 | . | 97.6 | 2.1 | -2.2 | . | .
Cc1cc(NC(=O)CCS(=O)(=O)c2nc(-c3ccccc3)cc(C(F)(F)F)n2)no1 | 3.8 | 5.5 | . | 102.2 | -3.1 | 13.1 | . | .
Cc1nc(C)c(C(=O)OCC(=O)NCCc2ccc(S(N)(=O)=O)cc2)s1 | 9.4 | 0.8 | . | 106.8 | 8.6 | 0.7 | . | .
Cc1c(CCC(=O)O)c(=O)oc2c(C)c(OCc3cc4c(cc3Cl)OCO4)ccc12 | 6.6 | 22.5 | -5.0 | 90.5 | 5.4 | 0.3 | . | .
CC(C)CNC(=O)NC1(C(F)(F)F)Oc2ccccc2O1 | 1.8 | 4.4 | 40.9* | . | -2.1 | 3.0 | -21.9 | 1.3
O=C1c2ccccc2C(=O)N1/N=C/c1ccc(O)c(O)c1 | 13.6 | -1.0 | 56.7* | . | 8.4 | 3.7 | 68.3* | 5.2
CS(=O)(=O)ON=C1CCN(S(=O)(=O)c2ccccc2)CC1 | 9.1 | 5.6 | 2.0 | 103.6 | 0.1 | -0.7 | . | .
O=C(CSc1ccc2ccccc2c1)NCCc1ccc(O)c(O)c1 | 5.6 | 10.8 | 56.6* | . | 4.0 | 26.8* | 41.0* | 4.1
CC1(C)OC2COC(c3[nH]nc4c(=O)[nH]c(=O)[nH]c34)C2O1 (centres undefined) | . | . | . | 99.6 | . | . | . | .
C/C(=N\Nc1nc2ccccc2[nH]1)c1ccc(N2CCOCC2)cc1 | 3.7 | 1.7 | 45.8* | 106.5 | 1.3 | 4.3 | -69.3 | -5.2
CCNC(=S)NNC(=O)c1ccc(OC)cc1 | 6.3 | -0.5 | 33.0* | 101.7 | -13.7 | -3.8 | 9.7 | -0.2
O=C(O)CCNc1cc2ccccc2cc1C(=O)O | 8.9 | 5.7 | 34.9* | 104.1 | 0.6 | 0.2 | -3.6 | -3.3
NNC(=O)CNS(=O)(=O)c1ccc([N+](=O)[O-])cc1 | 3.6 | 3.1 | 35.4* | 100.6 | 3.4 | 3.5 | -2.5 | -0.3
CCOC(=O)c1sc(N2C(=O)C(O)=C(C(=O)c3ccco3)C2c2ccccc2)nc1C (centres undefined) | . | . | 19.4 | . | . | . | . | .
COc1cc(N)c(C(=O)c2nccc3cc(OC)c(OC)cc23)cc1OC | -1.5 | 7.5 | -3.5 | 122.1 | 1.4 | -1.1 | . | .
CC(C)C(NS(=O)(=O)c1ccccc1F)C(=O)N1CCc2ccccc2C1 (centres undefined) | 1.1 | 3.4 | 0.2 | 93.5 | 2.4 | 1.2 | . | .
COc1ccc(-n2c(SCC(=O)NCc3cccs3)nc3[nH]ncc3c2=O)cc1 | 2.6 | 5.0 | 52.2* | 100.4 | 3.3 | 3.8 | 34.2* | -0.1
NC(=O)NNc1ncc(C(F)(F)F)cc1Cl | 2.4 | 7.3 | 45.3* | 88.6 | -6.2 | -4.6 | 36.0* | -5.3
O=C(NCc1n[nH]c(=S)n1-c1ccc(Br)cc1)c1cccs1 | 3.9 | 4.9 | 34.1* | 92.2 | -1.6 | -0.2 | -11.6 | -8.4
CCOC(=O)c1nc(NNC(C)=O)sc1C | 14.8 | 5.0 | 36.8* | 114.0 | 1.2 | 3.1 | -3.1 | -1.5
COc1ccc(-c2cc(=O)c3c(O)cc(O)cc3o2)cc1 | 12.8 | -2.1 | . | . | 1.3 | 4.3 | . | .
Cc1cc(C)c2cc(CN(Cc3ccco3)C(=O)NCc3ccccc3)c(=O)[nH]c2c1 | -2.4 | 4.1 | 35.0* | 104.0 | 7.6 | 9.2 | -18.9 | -1.9
COc1cccc(/C=C/C(=O)OCC(=O)NC(=O)NC2CCCC2)c1 | 8.1 | 4.5 | . | 98.5 | 20.0 | -0.2 | . | .
Cc1ccc(N2CSC3=C(C#N)C(c4cccs4)CC(=O)N3C2)cc1 (centres undefined) | 12.2 | 2.6 | 33.0* | 98.5 | 11.9 | 24.7* | -5.9 | 5.9
CN(C)S(=O)(=O)c1cccc(NC(=S)N/N=C/c2ccc(O)c(O)c2O)c1 | 10.9 | 8.4 | 49.0* | 93.3 | 11.9 | . | 39.7* | 0.7
